MARV entry inh = blocks Marburg virus binding or cell entry. Marburg virus pseudotype entry/binding inhibition, cell-based. Potency, µM (titrated, usually from 49.2 µM), for the others: at the top dose activity change, negative = inhibition, usual class: inhibitors. actives 6.5% (n = 18,000). AID 720532
LASV entry inh = blocks Lassa virus binding or cell entry. Lassa virus pseudotyped entry inhibition, cell-based qHTS. Potency, µM (top dose mostly 49.2 µM), without a hit: at the top dose activity change, negative = inhibition, most hits filed as inhibitors. actives 4.1% (n = 18,000)
The depositor's hits bear a star; ? = inconclusive; · = no result given; ! = not confirmed by another sample; [ ] = remark or other dose. This is a sample that favours compounds with a hit; in the whole collection about 8.6% have one here. Calls come from the whole dose curve; tested in HEK293 cells. % is set by controls: 0 for no effect and ±100 for the full control effect; potency is the fitted concentration of half-maximal effect.

SMILES	MARV entry inh	LASV entry inh
COc1ccc(-c2nc3cc(C)ccc3cc2CN(C(=O)c2ccco2)C2CC2)cc1OC	-7%	-24%
COc1ccc(-c2oc3ncnc(N)c3c2-c2ccc(NC(=O)Nc3cc(C(F)(F)F)ccc3F)cc2)cc1	13µM*	·
CC(C)=CCC1=C(O)c2ccccc2C(=O)C1=O	5µM*	?
COc1cc(=O)n2c(c1C(=O)NCc1ccco1)CCN(Cc1ccc(F)cc1Cl)CC2	-6%	-22%
O=C1[C@@H]2[C@@H](C(=O)N1CC(O)COCc1ccccc1)[C@H]1C=C[C@@H]2C1 (some centres undefined)	7%	-22%
CC[N+](CC)(CC)CCC(O)(c1ccccc1)C1CCCCC1 (centres undefined)	5%[17.8 µM]	-10%[17.8 µM]
C[C@@]12C(=O)OC(=O)[C@@]1(C)[C@@H]1CC[C@@H]2O1	4%	-13%
Cn1c(SCC2CCCO2)nnc1C1CCN(Cc2ccccc2O)CC1 (centres undefined)	3%	-2%
COc1ccc2[nH]c3c(c2c1)CCN=C3C	?	5%[17.8 µM]
CCCOc1ccc2nc(NC(=O)OC)sc2c1	17%	3.2µM*
CN1C(=O)[C@]23CC4=CC=C[C@H](O)[C@H]4N2C(=O)[C@@]1(CO)SS3	1.4µM*	2.5µM*
COc1cc(OC)cc(-c2sc3ccccc3c(=O)c2I)c1	18µM*	?
OC1(c2ccc(Cl)c(C(F)(F)F)c2)CCN(CCCC(c2ccc(F)cc2)c2ccc(F)cc2)CC1	2.8µM*	11µM*
COC(=O)C1=C(C)N(CC2CC2)C(=O)NC1CCc1ccccc1 (centres undefined)	21%[8.59 µM]	9%[8.59 µM]
COC(=O)CC=C1c2ccc(F)cc2[C@@H](OC)[C@@H]1C	-11%[8.59 µM]	·
CC(CCN1CCCCc2nc(C)c(C)cc21)=NO[C@@H](C)c1cn([C@H](CO)Cc2ccccc2)nn1	-12%[8.59 µM]	0%[8.59 µM]
CN(C)CCNC(=O)Nc1ccc(N(C)c2ccnc(Nc3ccc(CS(C)(=O)=O)cc3)n2)cc1	-45%	60%
CCOC(=O)CN1C(=O)[C@]2(O[C@H](COc3ccccc3)CC3=C2CCC3)c2ccccc21	30%[8.59 µM]	-15%[8.59 µM]
O=C(c1cc(-c2ccccc2)on1)N1CCOc2ccc(CN3CCN(c4ccccn4)CC3)cc2C1	0%	-2%
CCOC(=O)NN=C1C[C@@H](O)[C@@H](O)[C@@H]2[C@H]3C(=O)N(Cc4ccc5c(c4)OCO5)C(=O)[C@@H]3CC[C@H]12	-22%[8.59 µM]	4%[8.59 µM]
CC(O)(COc1ccccc1)c1ccc2c(c1)CN(Cc1ccccn1)CCO2 (centres undefined)	1%	-6%
O=C1CC[C@@]2(O)[C@H]3Cc4ccc(O)c5c4[C@@]2(CCN3CC2CC2)[C@@H]1O5	11%	8%
COC[C@@H](OC(C)=O)[C@H]1OCc2ccccc2[C@H]1C=Cc1ccccc1	1%[8.59 µM]	-4%[8.59 µM]
CCN1C(N(C)CCOC)=NC(c2cccc(F)c2)C(C(=O)OC)=C1C (centres undefined)	-24%[8.59 µM]	·
CCCCC(C=O)NC(=O)C(CC(C)C)NC(=O)OCc1ccccc1 (centres undefined)	?	-13%
SMILES	MARV entry inh	LASV entry inh
Cc1cc2c(OCC(CNC(C)(C)C)OC(=O)c3ccccc3)cccc2[nH]1 (centres undefined)	35µM*	-21%
Cc1ccc(-c2cc(=O)c3cc(C)ccc3[nH]2)cc1	25µM*	?
CC[C@H]1OC(=O)C[C@@H](O)[C@H](C)[C@@H](O[C@@H]2O[C@H](C)[C@@H](O[C@H]3C[C@@](C)(O)[C@@H](O)[C@H](C)O3)[C@H](N(C)C)[C@H]2O)[C@@H](CC=O)C[C@@H](C)C(=O)/C=C/C(C)=C/[C@@H]1CO[C@@H]1O[C@H](C)[C@@H](O)[C@@H](OC)[C@H]1OC	-20%	1%
CC(=O)Oc1ccc2c(c1OC(C)=O)OCC1(O)Cc3c(cc(OC(C)=O)c(OC(C)=O)c3OC(C)=O)C21 (centres undefined)	7.9µM*	-19%
O=C(O)COc1ccccc1/C=N/NC(=O)c1ccncc1	15%	-3%
O=S(=O)(c1cccc2c(I)cccc12)N1CCCNCC1	11µM*	?
C=C[C@@H](C)[C@@H](OP1(=O)O[C@@H](C=C)C[C@H](C=C)O1)[C@H](C)CO[Si](C)(C)C(C)(C)C (some centres undefined)	?	5%
CC(C)=CCN1C(=O)[C@@]2(CC(C)=C[C@@H](COCc3ccccc3)O2)c2ccccc21	3%[8.59 µM]	·
Nc1ccc(Cl)cc1	-1%[107 µM]	?
CCCCCCCc1cc2ccccc2c2c(C(=O)OC)cc(C(=O)OC)n12	25%[8.59 µM]	-12%[8.59 µM]
CCCCCCCCCCCCCCCC(=O)OCCC1CCN(CCCN2c3ccccc3Sc3ccc(S(=O)(=O)N(C)C)cc32)CC1	-13%	21%
CCCSc1cc(OC)c(CCN)cc1OC	22µM*	?
O=c1n(-c2ccccc2)c(=O)n2n1CC[C@@H]1C(=NOC[C@@H](O)COCc3ccco3)[C@H]3O[C@H]3[C@@H](O)[C@H]12	-23%[8.59 µM]	-5%[8.59 µM]
COc1ccc(CN2C[C@]3(CO)OC(CO)C[C@H]3[S+]2(=O)[O-])cc1 (some centres undefined)	20%	13%
Cc1cccc(CNc2ccnc(-c3ccccc3CN(C)C)n2)c1	11µM*	?
COc1ccc(CN2CCN(C(C)=O)CC2)cc1OC1CCN(C(=O)c2ccc3[nH]c(C)c(C)c3c2)CC1	-21%	-2%
CCCCc1oc2ccccc2c1C(=O)c1cc(I)c(OCCN(CC)CC)c(I)c1	20µM*	·
O=C(O)CN(CCOCCOCCN(CC(=O)O)CC(=O)O)CC(=O)O	24%	-3%
ON=C1CCc2cc(-c3nc(C4CCNCC4)[nH]c3-c3ccncc3)ccc21	-3%	59%
COCC=CC1=CC2=CC(=O)C(C)(OC(=O)c3cnc4ccccc4n3)C(=O)C2=CN1CC1CC1 (centres undefined)	58%[8.59 µM]	13%[8.59 µM]
O=C(Nc1ccc(C(=O)Nc2ccc(C(=O)Nc3ccc(S(=O)(=O)O)c4cc(S(=O)(=O)O)cc(S(=O)(=O)O)c34)cc2)cc1)Nc1ccc(C(=O)Nc2ccc(C(=O)Nc3ccc(S(=O)(=O)O)c4cc(S(=O)(=O)O)cc(S(=O)(=O)O)c34)cc2)cc1	4µM*	5%
C=C1C(=O)O[C@@H]2C3OC3(C)CC/C=C(\C)CC[C@@H]12 (some centres undefined)	-16%	-22%
COc1ccc(C(=O)N(Cc2cc3cccc(C)c3nc2N(C)C)CC2CCCO2)cc1 (centres undefined)	-15%	-11%
CCc1ccc(OCc2ccccc2C(=O)Nc2ccc3nc(C)cc(N)c3c2)cc1	4µM*	7.1µM*
Cc1ccc(OCC(O)C(C)NC(C)C)c2c1CCC2 (centres undefined)	13µM*	?
COC(=O)C1=C[C@@H]([C@@H](C)[C@H](OC)c2ccccc2Br)[C@@H]2OCC[C@H]12	40%[8.59 µM]	32%[8.59 µM]

High-throughput results as filed in PubChem BioAssay.
